# Among all 340,000 compounds or so, about 5,100 (1.5%) were called active. What follows is part of a selection rich in actives, with near analogues and random picks from the rest. Values without a mark were called inactive.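 The calls were made as follows: active = mean Tm shift, scaled 0 neutral to 100 positive control, at about 1.3% or above, every replicate too (limit read from the data); inconclusive = no clear call, values can overlap the other calls; inactive = the rest.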
# Target: Fibroblast growth factor 22 (Homo sapiens) (UniProt Q9HCT0)
# Experiment: FGF22 ligand-induced thermal stabilization – biophysical, thermal shift, single point, FGF22 synaptogenesis inhibitor project, primary screen (AID 651658)
# Conditions: recombinant FGF22 thermal shift, SYPRO orange fluorescence; at 9.99 µM; active compounds read high; percent of sucrose octasulfate shift, DMSO zero
# Fibroblast growth factor 22 (Homo sapiens), sequence (Q9HCT0 whole entry, looked up): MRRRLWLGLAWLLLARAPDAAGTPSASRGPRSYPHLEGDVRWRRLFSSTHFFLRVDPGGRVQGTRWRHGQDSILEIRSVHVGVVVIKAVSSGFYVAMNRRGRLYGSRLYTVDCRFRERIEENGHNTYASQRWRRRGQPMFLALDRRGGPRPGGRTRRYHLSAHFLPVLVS
row,Structure (SMILES),"activity (Tm shift, normalised)"
1,CCC(=O)Nc1ccc2c(c1)C(=O)N(C)C[C@H](OC)[C@H](C)CN(C(=O)c1ccccn1)[C@@H](C)CO2,0.116%
2,O=C(C[C@@H]1CC[C@@H]2[C@H](COC[C@H](O)CN2C(=O)C2CC2)O1)NCc1ccncc1,0.141%
3,CC(C)=CCc1c(O)c(CC=C(C)C)c2occ(-c3ccc(O)cc3)c(=O)c2c1O,0.178%
4,O=C(CC(=O)N/N=C\c1ccc(F)cc1)NCCc1ccccc1,0.292%
5,O=C(Cc1ccc(Cl)cc1)NC1CCS(=O)(=O)C1 (stereo not given),-0.305%
6,CN1CCCc2nc(-c3ccccc3)ccc21,42.2%
7,O=C(N/N=C/c1ccc(Cl)c(Cl)c1)c1ccc2nc[nH]c2c1,1.65% (active)
8,Cc1ccc(OCC(=O)Nc2ccc(N3CCN(C(=O)c4ccco4)CC3)cc2)c(C)c1,-0.015%
9,COc1ccc(-c2ccc3c(n2)CCCN3S(=O)(=O)c2ccc(C)cc2)cc1,48.4% (active)
10,COc1ccc(-c2ccc([C@H]3[C@H]4CN(C(=O)c5ccc6c(c5)OCO6)CCCCN4[C@H]3CO)cc2)cc1,1.83% (active)
11,CSc1ccc(/C=N/N2CCN(Cc3ccccc3Cl)CC2)cc1,43.3% (active)
12,CCN(CC)C(=O)C(=O)Nc1cccc(Br)c1,43.2% (active)
13,COc1ccc2c3c([nH]c2c1)[C@H](CO)N(C(=O)C1CCCCC1)CC31CCN(C(=O)c2ccncc2)CC1,-0.034%
14,C[C@H](CO)N1C[C@H](C)[C@H](CN(C)C(=O)C2CC2)OCc2ccccc2-c2ccccc2C1=O,0.103%
15,COc1ccc(S(=O)(=O)Nc2ccc3c(c2)C(=O)N([C@H](C)CO)C[C@H](C)[C@@H](CN(C)Cc2ccccc2)OCCCC[C@@H](C)O3)cc1,-0.202%
16,O=C(COC(=O)c1cc2c(s1)CCCC2)NCc1ccccc1Cl,2.24% (active)
17,Cc1ccccc1OCC(O)CN1CCN(c2ccccn2)CC1 (stereo not given),44.2% (active)
18,COc1ccc(S(=O)(=O)N[C@H]2CC[C@H](CCn3cc(C(C)C)nn3)O[C@@H]2CO)cc1,0.529%
19,Cc1ccc2[nH]c(=O)c(CC(=O)O)c(-c3ccccc3)c2c1,-0.089%
20,O=C(C[C@H]1C[C@@H]2c3cc(NC(=O)c4cccnc4)ccc3O[C@@H]2[C@H](CO)O1)NCc1ccccn1,-0.175%
21,Cc1nc2ccc(NC(=O)c3cccc(S(=O)(=O)N4CCOCC4)c3)cc2s1,1.04%
22,COc1ccc(NC(=O)Nc2ccc3c(c2)[C@@H]2C[C@H](CC(=O)N4CCCCC4)O[C@H](CO)[C@@H]2O3)cc1,-0.385%

row,Structure (SMILES),"activity (Tm shift, normalised)"
1,COc1ccc(/C(C)=N/NC(=O)c2ccc3nc[nH]c3c2)cc1,0.005%
2,CO[C@@H]1CN(C)C(=O)c2cc(NC(=O)CC(F)(F)F)ccc2OC[C@H](C)N(S(=O)(=O)c2cn(C)cn2)C[C@H]1C,-0.268%
3,OC(COc1ccccc1)CN1CCN(c2cccc(Cl)c2)CC1 (stereo not given),0.055%
4,OCCC1CN(Cc2ccccc2-c2ccco2)CCN1Cc1ccsc1 (stereo not given),0.318%
5,O=C(NC1Cc2ccccc2C1)[C@@H]1[C@@H](CO)[C@@H]2Cn3c(ccc(C4=CCCC4)c3=O)[C@H]1N2CC1CC1,0.451%
6,Cc1cccc(C)c1NC(=S)N1CCCCCC1,-0.275%
7,C[C@@H]1CN([C@@H](C)CO)C(=O)c2cc(NS(=O)(=O)c3cn(C)cn3)ccc2O[C@@H]1CN(C)C(=O)NC1CCCCC1,-0.419%
8,CNC(=O)/C(C#N)=C/c1c(F)cccc1Cl,0.243%
9,COc1ccc(COCC(O)CN2CCC(C(N)=O)CC2)cc1 (stereo not given),-0.009%
10,COCC#Cc1ccc2c(c1)O[C@H](CN(C)CC1CC1)[C@H](C)CN([C@H](C)CO)S2(=O)=O,0.379%
11,Cc1noc(C)c1NC(=O)N(C)C[C@H]1OCCCC[C@@H](C)Oc2ccc(NC(=O)NC(C)C)cc2C(=O)N([C@H](C)CO)C[C@@H]1C,0.234%
12,CCCC#Cc1ccc([C@H]2[C@H](CO)N3CCCCN(C(=O)c4ccc5c(c4)OCO5)C[C@@H]23)cc1,0.555%
13,CCN(CC(=O)NC(=O)NCc1ccccc1)Cc1nc2ccccc2c(=O)[nH]1,43% (active)
14,COc1ccccc1-c1cnc2c(c1)C(=O)N([C@@H](C)CO)C[C@H](C)[C@H](CN(C)C(=O)c1ccncc1)O2,0.396%
15,C[C@@H]1CN([C@H](C)CO)C(=O)c2cc(NC(=O)Cc3ccccc3)ccc2O[C@@H](C)CCCCO[C@@H]1CN(C)Cc1ccncc1,-0.393%
16,N#Cc1cccc(Nc2c3c(nc4ccccc24)CCCC3)c1,0.042%
17,Cc1cccc(NC(=O)Nc2ccc3c(c2)OCO3)n1,43.6% (active)
18,CN1c2ccc(C3=CCCCC3)cc2[C@@H]2[C@@H](CCN2S(=O)(=O)c2ccccc2F)[C@H]1CO,-0.132%
19,COc1ccc2c3c(n(C)c2c1)[C@H](CO)N(C(C)=O)CC31CCN(Cc2cccnc2)CC1,-0.052%
20,C[C@@H](NC(=O)C[C@H]1C=C[C@H](NC(=O)C2CCOCC2)[C@H](CO)O1)c1ccccc1,-0.059%
21,Cc1cc(C)cc(NC(=O)CCN2C(=O)c3ccccc3C2=O)c1,0.073%
22,COC(=O)C1=CN(c2ccc(F)c(F)c2)C=C(C(=O)OC)C1c1ccc([N+](=O)[O-])cc1,0.128%

row,Structure (SMILES),"activity (Tm shift, normalised)"
1,COc1cc(NC(=O)c2cccs2)ccc1NC(=O)c1ccccc1Cl,1.14%
2,Cc1ccc(NC(=O)CN(C)CC(=O)Nc2cccc(F)c2)cc1[N+](=O)[O-],43.3% (active)
3,CC(C)CC#Cc1cnc2c(c1)C(=O)N([C@H](C)CO)C[C@H](C)[C@@H](CN(C)Cc1ccccc1)O2,0.063%
4,Cc1ccc(-c2ccc(/C=N/NC(=O)CN3CCOCC3)o2)cc1[N+](=O)[O-],-0.102%
5,CC(=O)Cc1nsc(NC(=O)c2ccc(Cl)cc2Cl)n1,44.2% (active)
6,O=C(COc1ccc(Br)cc1)OCC(=O)c1ccc[nH]1,-0.019%
7,O=C(c1ccncc1)c1ccc([N+](=O)[O-])cc1,43.1% (active)
8,CN1C(=O)CC(c2ccccc2)C1=O (stereo not given),0.006%
9,O=C(C[C@H]1CC[C@@H](NC(=O)c2ccc(F)cc2)[C@@H](CO)O1)NCc1ccncn1,-0.132%
10,COc1ccc2c3c(n(C)c2c1)[C@H](CO)N(C)CC31CCN(C(=O)Nc2cccc(F)c2)CC1,0.13%
11,O=C(NCC[C@H]1CC[C@@H](NC(=O)C2CCCC2)[C@@H](CO)O1)c1cc(Cl)cc(Cl)c1,0.127%
12,CCOc1ccc(/C=C(/C#N)c2nnc(N3CCOCC3)n2-c2ccccc2)cc1OC,-0.121%
13,O=C(C[C@@H]1C[C@H]2c3cc(NC(=O)NC4CCCC4)ccc3O[C@H]2[C@@H](CO)O1)NC1CCCCC1,-0.272%
14,O=C(COc1ccc([N+](=O)[O-])cc1)Nc1cccc(C(=O)Nc2ccccc2C(=O)O)c1,1.4% (active)
15,CCOC(=O)c1c(NC(=S)NC(=O)/C=C/c2cccs2)sc(C)c1C,0.207%
16,CCCN1C2CCCC1CC(NC(=O)c1cccc(OC)c1)C2 (stereo not given),-0.224%
17,COc1ccc(S(=O)(=O)Nc2ccc3c(c2)C(=O)N([C@H](C)CO)C[C@@H](C)[C@H](CN(C)C(=O)c2ccncc2)OCCCC[C@@H](C)O3)cc1,-0.014%
18,O=C(c1cccnc1)N1C[C@H]2[C@@H](c3ccccc31)[C@@H](CO)N2C(=O)Nc1ccccc1F,-0.686%
19,Cc1ccc(C2=Nc3c(ccc4ccccc34)C(c3ccncc3)=NN2)cc1,44% (active)
20,O=C(CNC(=O)c1cccnc1)N/N=C/c1cc(Br)c(O)c(Br)c1,0.674%
21,CCOc1ccc(NC(=O)CSc2nc3c(c(=O)n2-c2ccccc2OC)SCC3)cc1,-0.136%

# From PubChem BioAssay AID651658 (Broad Institute, 2012)
